# p53 reactivator – mutant p53 re-activation in reporter cells. H1299 p53-A138V BP100-luciferase reporter, luminescence, 24 h. Potency, µM (titrated, usually from 92.2 µM), for the others: at the top dose activity change, positive = activation, most hits filed as activators. 320,000 compounds, 0.063% hits; note: potency is the fitted concentration of half-maximal effect; % of control where 0% means no effect; nearly all actives have a fitted effect of over 45% in size
#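 H1299 (p53-null), stable ts p53-A138V + BP100-Luc; 1000 cells/well, Opti-MEM/10% FBS; cpd 4 pt, 1:5; 24 h, 37 deg C, 5% CO2; detection reagent 10 min RT; luminescence.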
# uPA generation – blocks generation of uPA at the cell surface; 330,000 compounds, 0.31% hits; Potency, µM (doses to about 38.3 µM), inactives show top-dose activity change, negative = inhibition, usual class: inhibitors; cell surface uPA generation assay, qHTS; AID 540303; active = well fitted inhibition curve with a large enough effect; inconclusive = small, poorly fitted or top-dose-only effect; inactive = no such curve, though single readings can be large or run the other way; tested in mouse RAW 264.7 cells; note: potency is the fitted concentration of half-maximal effect; % is set by controls: 0 for no effect and ±100 for the full control effect; nearly all actives have a fitted effect of over 55% in size
# BRCA1 expr act – BRCA1 expression activation. MCF7-BRCA1-FFLuc reporter, luminescence, 48 h; response scale: scaled: vehicle 0%, 10 µM genistein 100%. 380,000 compounds, 1.1% hits. Potency, µM (highest dose often 46.1 µM), for inactives: at the top dose activation, most hits filed as activators; note: potency is the fitted concentration of half-maximal effect; nearly all actives have a fitted effect of over 80% in size
#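 Activators of BRCA1 expression were detected as increased firefly luciferase luminescence in engineered MCF7 cells after 48 h compound incubation. Signals were scaled to genistein 10 microM as full activation.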
# IL2 activator – activates IL-2 in a cell-based reporter assay. IL-2 activation reporter assay, cell-based qHTS; stimulated with anti-CD3/CD4/CD28 beads; in transgenic mouse T cells. activation, % (series mostly up to about 46 µM). 360,000 compounds, 0.065% hits; in the data active = activation above about 50%; inconclusive = mostly about 30% to 49%; note: 0% is about no effect
#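 Readout is EGFP and DsRed signal by fluorescent plate cytometry after 18 h at 37 degrees C. Transgenic mouse T cells (750/well) received compound for 60 min before bead stimulation (anti-CD3, anti-CD4, anti-CD28); memory T cells served as non-tolerant control.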
# TCR activator – activators of T cell receptors | primary human leukocytes, anti-CD3, IL-2 HTRF, 48 h | Potency, µM (top dose mostly 9.22 µM), without a hit: at the highest dose activation of IL-2 secretion, actives largely listed as activators | 330,000 tested, under 10 active; note: % of control where 0% means no effect
#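 Primary human leukocytes were stimulated with a-CD3 beads plus compounds for 48 hr without co-stimulation; secreted IL-2 was quantified by HTRF using a-IL-2-K (europium cryptate) and a-IL-2-d2, excited at 320nm with acceptor emission read at 665nm.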
# Active calls of the source: *; ? = inconclusive; . = not tested or not shown; [ ] = remark or other dose. Hits are enriched below; roughly 1.4% of the tested compounds scored in any of these assays. Unless noted, calls come from the whole dose curve; as a rule, active = well fitted curve in the direction sought with a large enough effect; inconclusive = small, poorly fitted or top-dose-only effect, or another doubt; inactive = no such curve, though single readings can be large; an effect the other way counts as inactive or inconclusive.
SMILES,p53 reactivator,uPA generation,BRCA1 expr act,IL2 activator,TCR activator
COc1cc(NC(=O)CNS(=O)(=O)c2cccs2)cc(OC)c1OC,.,.,-3.5%,.,.
C[n+]1ccc(/C=C/c2c[nH]c3ccc(F)cc23)cc1,3.3%,-4.3%,-0.7%,94.8*,13.9%
COc1ccc(Br)cc1C1NC(c2ccc3c(c2)OCO3)=CC(c2cc(Cl)ccc2O)N1 (centres undefined),.,.,0.9%,.,.
O=[N+]([O-])c1cc(/C=N/O)ccc1Oc1ccccc1Cl,9.6%,-6.5%,7.08µM*,-0.6,1.1%
Cc1cccc(-n2c(=O)c3ccccc3n(Cc3ccc(F)cc3)c2=O)c1,.,.,-31.8%,.,.
COc1cc(OC)c2c(-c3ccccc3)cc(=O)oc2c1C(CCN1CCOCC1)c1ccc(N(C)C)cc1 (centres undefined),-9.6%,?,-6.8%,-0.7,-1.1%[46.1 µM]
CCOc1ccc(NC(=O)Nc2ccccc2SC)cc1,12.6%,.,2.82µM*,-5.2,-5.4%
COc1cc2c(=O)c(S(=O)(=O)c3ccc(C)cc3)cn(Cc3cccc(C)c3)c2cc1OC,.,.,-53.7%,.,.
O=C(/C=C/c1ccc(Cl)cc1)NCc1cccs1,19.5%,-3.7%,11.2µM*,-2.8,3.4%[46.1 µM]
COc1ccc(C(=O)Nc2cc(C(C)C)c(O)c(S(=O)(=O)c3ccc(OC)cc3)c2C)cc1,.,.,5.62µM*,.,.
COc1ccc(CCNC(=O)CSc2nc(-c3ccc(F)cc3)cc(C(F)(F)F)n2)cc1OC,.,.,-3.5%,.,.
COc1ccc(-n2c(SCc3ccccc3)nc3c([nH]c4ccccc43)c2=O)cc1,.,.,20.4%,.,.
O=C(CCc1ccccc1)Nc1ccc2ccccc2n1,?,1.9%,7.08µM*,-3.9,-0.7%
Cc1cccc(CCn2c(=O)c3ccccc3n(Cc3cccc(F)c3)c2=O)c1,.,.,3.2%,.,.
CCOc1ccc(/C=N/NC(=O)c2ccoc2C)cc1OC,19.6%,-3.2%,10µM*,1.2,-0.6%
CCOc1ccc(-c2nn3c(-c4cc(-c5ccccc5)n[nH]4)nnc3s2)cc1,.,.,16.2%,.,.
O=C(NC(=C(Cl)Cl)S(=O)(=O)c1ccc(Cl)cc1)c1ccccc1,-12.5%,8.91µM*,-65.4%,-1.9,1.7%
N#Cc1cc2c(nc1SCC1COc3ccccc3O1)CCC2 (centres undefined),?,-4.3%,8.91µM*,4.8,-8.6%
O=C(CCCOc1ccccc1)Nc1nc2ccccc2[nH]1,5.0%,-9.7%,6.31µM*,0.2,1.7%
CCOC(=O)c1cc(C(=O)NCc2ccc(Cl)cc2Cl)nn1C,-14.0%,-1.2%,0.5%,0.7,2.0%[46.1 µM]
O=C(c1ccco1)N1CCN(C(=O)c2ccco2)CC1,.,.,18.6%,0.0,.
CSc1ccccc1OCc1cc(C(=O)NCc2cccc(C)n2)no1,?,-1.1%,6.31µM*,1.3,-5.9%
CCCCCN=C(C)c1c(O)c2ccccc2oc1=O,?,-1.4%,11.2µM*,0.0,8.1%
CNc1ccc(/C=C2\C=Cc3ccccc32)cc1Cl,.,.,21.2%,.,.
Cc1ccc(N=Cc2sc(O)c3ccccc23)cc1,?,-1.3%,45.3%,1.0,-12.8%
SMILES,p53 reactivator,uPA generation,BRCA1 expr act,IL2 activator,TCR activator
Cc1csc(NC(=O)Cc2c(F)cccc2Cl)n1,.,5.4%,4.47µM*,-2.7,5.8%
COc1ccc(S(=O)(=O)c2c(O)c3ccc(C(=O)Nc4ccccc4F)cc3[nH]c2=O)cc1,-1.4%,-0.6%,-0.3%,-2.9,-6.8%
COc1ccc(NC(=O)Nc2ccc3c(c2)CCC3)cc1,10.2%,4.8%,2.51µM*,-2.2,6.1%
Cc1ccc(OCC(=O)Nc2ccc(-c3nc4ccc(C)cc4o3)cc2)cc1,.,.,0.891µM*,.,.
O=C(NNC(=O)c1ccccc1Cl)c1ccncc1,1.6%,-6.5%,12.8%,-0.4,?
O=C(Nc1ccccc1)N1CCCC2CCCCC21 (centres undefined),?,-1.3%,11.2µM*,-0.3,-2.8%
O=[N+]([O-])c1cc([N+](=O)[O-])c2nonc2c1Nc1ccc(O)cc1,6.0%,11.2µM*,-15.4%,0.4,.
N#Cc1cc(C#N)c(N2CCN(c3cccc(Cl)n3)CC2)nc1N,3.6%,.,8.91µM*,1.6,-2.3%
O=C(Nc1nnc(C(F)(F)F)s1)c1ccc(Br)s1,9.3%,-14.4%,-11.3%,-2.8,-0.5%
Cc1cc2[nH]c3c4ccccc4nc(C)c3c2cc1C,.,10µM*,-73.3%,-4.4,-4.1%
Cc1ccc(C(=O)c2cn(Cc3cccc(C)c3)c3nc(C)ccc3c2=O)cc1,.,.,-29.2%,.,.
Cc1cccc(NC(=O)C(=O)NCC2CCCO2)c1 (centres undefined),4.4%,-2.1%,2.24µM*,1.2,-4.1%
O=C(NCC1CC1)NC(=O)c1ccccc1F,.,.,12.6µM*,-0.1,.
CC(N=c1ccccn1C(=O)Nc1ccc(Cl)cc1)c1ccco1 (centres undefined),14.0%,-2.4%,10µM*,1.5,1.7%
COc1ccc(NC(=O)Nc2cccc(OC)c2)cc1,.,-18.4%,11.2µM*,0.2,6.1%
CCOn1c(=O)c(-c2cc3ccccc3o2)[n+]([O-])c2ccccc21,?,3.7%,4.9%,51.9*,4.1%
CCc1ccc(-c2nnn(CCC#N)n2)cc1,-2.1%,0.9%,12.6µM*,1.8,6.6%
CC(C)=CC(=O)Nc1nnc(-c2ccccc2C)s1,8.5%,6.0%,3.55µM*,2.0,-4.2%
CCCCNC(=O)N(C)c1nc2ccccc2s1,10.4%,-2.1%,4.47µM*,10.1,0.8%
O=C(N/N=C/c1ccccc1F)NC12CC3CC(CC(C3)C1)C2,?,-1.9%,5.01µM*,-2.1,4.9%
O=C(CNC(=O)OCc1ccccc1)NC1CCCCCC1,-1.3%,-1.4%,-14.1%,0.8,4.4%
COc1ccccc1C1=NC(c2ccc(C)cc2)N=C1C (centres undefined),12.4%,-13.9%,10µM*,-3.7,12.2%
COc1cc2c(NC3CCN(C)CC3)nc(N3CCCN(C)CC3)nc2cc1OCc1ccccc1,.,.,-59.1%,.,.
CN(C)c1ccc(CNC(=O)Cc2ccc(NC(=O)N3CCCCc4ccccc43)cc2)cc1,.,.,9.0%,.,.
Cc1csc(SCc2nnc(-c3ccc(Cl)cc3)o2)n1,?,-2.1%,7.08µM*,-0.5,-0.3%
SMILES,p53 reactivator,uPA generation,BRCA1 expr act,IL2 activator,TCR activator
C=C[C@@]1(C)C[C@H](OC(=O)CSC(C)(C)CNC(=O)[C@@H](N)C(C)C)[C@@]2(C)C(C)CC[C@@]3(CCC(=O)[C@@H]32)[C@H](C)[C@H]1O (some centres undefined),.,.,0.0%,.,.
CN(C)CCOC1c2ccccc2CSc2ccccc21 (centres undefined),.,0.8%,-9.2%,3.1,-6.0%
CN(C)c1ccc(/C=C/c2ccncc2)cc1,?,-2.2%,7.94µM*,1.1,5.0%
N/C(Cc1cccs1)=N\OC(=O)COc1ccc(Br)cc1Cl,?,2.3%,?,-4.1,5.2%
CCC(C)Sc1ccc(-c2nc3ccc(C)cn3c2NCc2ccccc2)cc1OC (centres undefined),16.2%,5.62µM*,-33.5%,-0.8,-9.1%
CN1CCS/C1=C\C=C1/SC(=S)N(CC(=O)O)C1=O,2.1%,-3.9%,-7.4%,64.7*,0.8%
Cc1cc(/C=N/NC(=O)c2ccncc2)c(C)n1-c1ccccc1,?,-3.0%,7.94µM*,1.1,-5.1%[46.1 µM]
